PubChem BioAssay (EPA / NIEHS)
Activity calls are given as the source filed them. How the source made its calls: active means hit-call score of the fitted dose curve at least 0.9, where 1 is the maximum; inactive means score below 0.9.

Read-out: Pyruvate Dehydrogenase Kinase 4 (PDK4), PDK4 (gene 5166)
Assay: LTEA_HepaRG_PDK4: Life Technologies and Expression Analysis (LTEA) Assay for Pyruvate Dehydrogenase Kinase 4 (PDK4) using HepaRG (AID 2283525)
Conditions: mRNA level, 48 h; actives raise or lower the signal
In short: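 HepaRG (human liver line), 48 h chemical exposure, 8-pt half-log CRC top 100 uM, 0.5% DMSO vehicle, duplicates. Readout: TaqMan qRT-PCR of PDK4 mRNA, housekeeping-normalized; gain/loss fit relative to DMSO baseline.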

SMILES	AC50	outcome
Cc1[nH]cnc1C[C@H]1CCc2c(C)c3ccccc3n2C1=O	68.3 µM (active)	
Cc1ccc(N)cc1O		inactive
COc1ccc(/C=C/S(=O)(=O)NC(=O)c2ccc(C)cc2Cl)cc1	6.62 µM (active)	
Nc1ccc(Nc2ccccc2)cc1		inactive
CNS(=O)(=O)c1cc(C(=O)N2CCC(CCN3C4CCC3CC(n3c(C)nc5ccccc53)C4)(c3cccc(F)c3)CC2)c(Cl)cc1F (stereo not drawn)	28.9 µM (active)	
O=P(OC(CCl)CCl)(OC(CCl)CCl)OC(CCl)CCl		inactive
CC(C)c1cccc(C(C)C)c1N1C(=O)c2ccc(O)cc2C1=O		inactive
Oc1ccc2c(c1)-c1ccccc1C2	25.2 µM (active)	
CCOCCO		inactive
C=CCCCCCCCCC(=O)O		inactive
O=C(O)c1cccc(Oc2ccccc2)c1	50 µM (active)	
CC(C)CC(C)(O)C#CC(C)(O)CC(C)C (stereo not drawn)		inactive
CC1(C)C(=O)N(Br)C(=O)N1Br		inactive
C1=CCCC=CCCC=CCC1		inactive
COc1cccc(-c2ccc(/C=C\CN3CCCCCC3)cc2Cl)c1	74.1 µM (active)	
CC(=O)OCCC(C)C		inactive
O=c1n(CC2CO2)c(=O)n(CC2CO2)c(=O)n1CC1CO1 (stereo not drawn)		inactive
Cc1ccc(O)cc1		inactive
CCN(C(=O)c1cc(C)cc(OC[C@H](C)Nc2ccncc2)c1)C(C)C	53.7 µM (active)	
COC(=O)c1c(Cl)c(Cl)c(C(=O)OC)c(Cl)c1Cl		inactive
CC[C@H](C)C(=O)O[C@H]1C[C@@H](C)C=C2C=C[C@H](C)[C@H](CC[C@@H]3C[C@@H](O)CC(=O)O3)[C@H]21	16.9 µM (active)	
CC(C)=CCC/C(C)=C/CO		inactive
CCOC(=O)c1ccc(C2CCC(NC[C@H](O)COc3ccc(O)c(NS(C)(=O)=O)c3)CC2)cc1 (stereo partly drawn)		inactive
CCOC(=O)COc1ccc2c(c1)CC(NCC(O)c1cccc(Cl)c1)CC2 (stereo not drawn)		inactive
CC/C(=C\C(=N/O)C(N)=O)C(C)[N+](=O)[O-] (stereo not drawn)		inactive
O=C(O)CCN(C1(C(=O)NO)CCCC1)S(=O)(=O)c1ccc(Oc2ccc(F)cc2)cc1		inactive
O=C1CCC(N2C(=O)c3ccccc3C2=O)C(=O)N1 (stereo not drawn)		inactive
O=C(OC[C@H]1O[C@@H](OC(=O)c2cc(O)c(O)c(OC(=O)c3cc(O)c(O)c(O)c3)c2)[C@H](OC(=O)c2cc(O)c(O)c(OC(=O)c3cc(O)c(O)c(O)c3)c2)[C@@H](OC(=O)c2cc(O)c(O)c(OC(=O)c3cc(O)c(O)c(O)c3)c2)[C@@H]1OC(=O)c1cc(O)c(O)c(OC(=O)c2cc(O)c(O)c(O)c2)c1)c1cc(O)c(O)c(OC(=O)c2cc(O)c(O)c(O)c2)c1	24.5 µM (active)	
CCc1cc(SCc2sc(-c3ccc(C(F)(F)F)cc3)nc2CN2CCN(c3ccc(OC)cc3)CC2)ccc1OCC(=O)O	92.2 µM (active)	

Read-out: NAD(P)H dehydrogenase [quinone] 1 (NQO1), NQO1 (gene 1728)
Assay: LTEA_HepaRG_NQO1: Life Technologies and Expression Analysis (LTEA) Assay for NAD(P)H dehydrogenase [quinone] 1 (NQO1) using HepaRG (AID 2283526)
Conditions: mRNA level, 48 h; actives raise or lower the signal
In short: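 In this assay, gene expression is read by qRT-PCR after 48 h exposure of HepaRG cells to eight concentrations (max 100 uM, half-log) in 0.5% DMSO. Each chemical runs in duplicate, and activity is scored relative to vehicle.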

SMILES	outcome	AC50
Cc1[nH]cnc1C[C@H]1CCc2c(C)c3ccccc3n2C1=O	inactive	
Cc1ccc(N)cc1O	inactive	
COc1ccc(/C=C/S(=O)(=O)NC(=O)c2ccc(C)cc2Cl)cc1	inactive	
Nc1ccc(Nc2ccccc2)cc1	inactive	
CNS(=O)(=O)c1cc(C(=O)N2CCC(CCN3C4CCC3CC(n3c(C)nc5ccccc53)C4)(c3cccc(F)c3)CC2)c(Cl)cc1F (stereo not drawn)	inactive	
O=P(OC(CCl)CCl)(OC(CCl)CCl)OC(CCl)CCl	inactive	
CC(C)c1cccc(C(C)C)c1N1C(=O)c2ccc(O)cc2C1=O	inactive	
Oc1ccc2c(c1)-c1ccccc1C2	inactive	
CCOCCO	inactive	
C=CCCCCCCCCC(=O)O	inactive	
O=C(O)c1cccc(Oc2ccccc2)c1	inactive	
CC(C)CC(C)(O)C#CC(C)(O)CC(C)C (stereo not drawn)	inactive	
CC1(C)C(=O)N(Br)C(=O)N1Br	inactive	
C1=CCCC=CCCC=CCC1	inactive	
COc1cccc(-c2ccc(/C=C\CN3CCCCCC3)cc2Cl)c1	inactive	
CC(=O)OCCC(C)C	inactive	
O=c1n(CC2CO2)c(=O)n(CC2CO2)c(=O)n1CC1CO1 (stereo not drawn)	inactive	
Cc1ccc(O)cc1	inactive	
CCN(C(=O)c1cc(C)cc(OC[C@H](C)Nc2ccncc2)c1)C(C)C	inactive	
COC(=O)c1c(Cl)c(Cl)c(C(=O)OC)c(Cl)c1Cl	inactive	
CC[C@H](C)C(=O)O[C@H]1C[C@@H](C)C=C2C=C[C@H](C)[C@H](CC[C@@H]3C[C@@H](O)CC(=O)O3)[C@H]21	inactive	
CC(C)=CCC/C(C)=C/CO	inactive	
CCOC(=O)c1ccc(C2CCC(NC[C@H](O)COc3ccc(O)c(NS(C)(=O)=O)c3)CC2)cc1 (stereo partly drawn)	inactive	
CCOC(=O)COc1ccc2c(c1)CC(NCC(O)c1cccc(Cl)c1)CC2 (stereo not drawn)	inactive	
CC/C(=C\C(=N/O)C(N)=O)C(C)[N+](=O)[O-] (stereo not drawn)	inactive	
O=C(O)CCN(C1(C(=O)NO)CCCC1)S(=O)(=O)c1ccc(Oc2ccc(F)cc2)cc1	inactive	
O=C1CCC(N2C(=O)c3ccccc3C2=O)C(=O)N1 (stereo not drawn)	inactive	
O=C(OC[C@H]1O[C@@H](OC(=O)c2cc(O)c(O)c(OC(=O)c3cc(O)c(O)c(O)c3)c2)[C@H](OC(=O)c2cc(O)c(O)c(OC(=O)c3cc(O)c(O)c(O)c3)c2)[C@@H](OC(=O)c2cc(O)c(O)c(OC(=O)c3cc(O)c(O)c(O)c3)c2)[C@@H]1OC(=O)c1cc(O)c(O)c(OC(=O)c2cc(O)c(O)c(O)c2)c1)c1cc(O)c(O)c(OC(=O)c2cc(O)c(O)c(O)c2)c1		5.1 µM (active)
CCc1cc(SCc2sc(-c3ccc(C(F)(F)F)cc3)nc2CN2CCN(c3ccc(OC)cc3)CC2)ccc1OCC(=O)O		8.39 µM (active)
